40 molecules from PubChem BioAssay (NCI) can be followed below.

Molecules are shown by their SMILES. This is part of a sample that, as a whole, favours compounds with a hit. Of some 83,000 tested, about 20% had one in any assay.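 Plates (96-well) were seeded with cells, treated with compound at one concentration, and incubated for 48 hours before percent growth was determined.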 Activity calls are given as the source filed them.

This assay concerns BT-549 breast. Put plainly: NCI-60 one-dose screen, 48 h (100 = growth as untreated, 0 = no growth, -100 = all killed). Conditions: 10 µM unless noted. The protocol:
Growth inhibition of the BT-549 human tumor cell line is measured as a screen for anti-cancer activity. Cells are grown in 96 well plates and exposed to the test compound for 48 hours. Compounds are tested at a single concentration, which is 10^-5 M for most compounds. The reported endpoint is percent growth (GI% or GIPRCNT), where numbers from 0 - 100% represent growth inhibition, and numbers from -100% - 0 represent cell death. For example, a value of 40 represents 60% growth inhibition. A value of 0 means no net growth occurred over the course of the experiment. A value of -40 indicates 40% of cells at the beginning of the experiment died by the end of the experiment. A value of -100 means all cells are dead at the end of the experiment.
NCI-60 Human Tumor Cell Lines Screen was performed using the standard one-dose NCI protocol, which is described in more detail at https://dtp.cancer.gov/discovery_development/nci-60/default.htm.
Compounds with GIPRCNT values below 10 were considered active. Activity score was based on GIPRCNT using the following formula: […]
Score is 0 for GIPRCNT values of 100 or above, 50 for GIPRCNT values of 0, and 100 for GIPRCNT values of -100.
On to `CCCn1cnc2c1c(=O)n(CCCCC(C)=O)c(=O)n2C`, for which the growth was 103% (inactive). To `CCCc1nn(C)c2c(=O)[nH]c(-c3cc(S(=O)(=O)N4CCN(C)CC4)ccc3OCC)nc12` belongs 94.5% (inactive). To `CCN(CC)CCNc1ccc(Cl)cc1Cl` belongs 106% (inactive). As for `Cc1nc(N)[nH]c(=O)c1C`, the figure is 45.1% (inactive); as for `CCC1=C(c2ccc(OC)cc2)C(C)Oc2cc(OC(C)=O)ccc21` (stereo not given), 95.4% (inactive); as for `CCOC(=O)c1c2c(c(C)n1Cc1ccc(OC)cc1)-c1nc(N)ncc1CC2`, 119% (inactive).

In the case of `NS(=O)(=O)c1ccc(NC2=C(Cl)C(=O)c3ccccc3C2=O)cc1`, the growth is 84.4% (inactive).

Regarding `Cc1cc(C(C)(C)C)cc(C)c1CC1=NCCN1`, the growth is 98.3% (inactive). With `CCc1ccc(CCN2C(=O)c3ccccc3C2=O)nc1`, the growth is 116% (inactive). `O=C(CCc1nnc(SCc2ccccc2)s1)c1nc2ccccc2[nH]1`: the growth was 108% (inactive). To `CN=C(NC)N/N=C(C)\C=N\NC(=NC)NC` belongs 110% (inactive); to `Cc1ccc(C(C)C)cc1NC(=O)Nc1ccc([N+](=O)[O-])cc1`, -1.5% (active).

In the case of `CC(=O)Oc1ccc(C23c4ccccc4C2(OC(C)=O)c2cc(OC(C)=O)ccc23)cc1` (stereo not given), the growth is 106% (inactive). To `COc1ccc(-c2csc(NC(=O)c3cc(OC)c(OC)c(OC)c3)n2)cc1` belongs 106% (inactive); to `COc1cc(OC)c2cc(C(=O)O)c(=O)oc2c1`, 77.5% (inactive). To `COC(=O)CC1=C(C)/C(=C/c2[nH]c(-c3ccc[nH]3)cc2OC)N=C1C` belongs 22.3% (inactive); to `COc1ccc(/C=N/NC(=O)c2ccc(S(C)(=O)=O)cc2)cc1OC`, 109% (inactive); to `O=C(OC[C@H]1O[C@H](OC(=O)c2cc(O)c(O)c(OC(=O)c3cc(O)c(O)c(O)c3)c2)[C@H](OC(=O)c2cc(O)c(O)c(OC(=O)c3cc(O)c(O)c(O)c3)c2)[C@@H](OC(=O)c2cc(O)c(O)c(OC(=O)c3cc(O)c(O)c(O)c3)c2)[C@@H]1OC(=O)c1cc(O)c(O)c(OC(=O)c2cc(O)c(O)c(O)c2)c1)c1cc(O)c(O)c(OC(=O)c2cc(O)c(O)c(O)c2)c1`, 47.4% (inactive).

Regarding `Cc1ccccc1-c1cc(Cc2ccccc2O)c(=O)[nH]n1`, the growth is 112% (inactive). For the molecule `CC(O)c1nc2c(c(=O)n(C)c(=O)n2C)n1C` (stereo not given), the growth was 109% (inactive). As for `Cc1ccc([N+](=O)[O-])cc1NC(=O)Nc1cccc(F)c1`, the figure is 92.7% (inactive); as for `O=C(/C(=N/O)S(=O)(=O)c1ccccc1)c1cccs1`, 103% (inactive). As for `CCCCCCC/C(=N\N=C(N)N)c1ccc(O)cc1`, the figure is 46.9% (inactive). To `CN1C(=O)/C(=C/c2nc(-c3cccc(F)c3)n3ccccc23)c2ccccc21` belongs 90.9% (inactive). As for `OC(Cc1cccnc1)c1ccccc1` (stereo not given), the growth is 107% (inactive).

For `O=[N+]([O-])c1cnc(Sc2ccncn2)c([N+](=O)[O-])c1`, the growth is 111% (inactive). As for `CCC(C)(C)C(=O)O[C@H]1C[C@@H](C)C=C2C=C[C@H](C)[C@H](CC[C@@H]3C[C@@H](O)CC(=O)O3)[C@H]21`, the figure is 84% (inactive). Turning to `Cc1nn(-c2ccc(Cl)cc2)c2nc3c(nc12)C(=O)c1ccccc1-3`, the growth is 82% (inactive). As for `ClC1=C(Cl)C(Cl)=C(Cl)C1=C/C=C/c1ccccc1`, the figure is -12.6% (active); as for `CC(C)(C)c1cc(O)c(O)c(C(C)(C)C)c1`, 61.2% (inactive); as for `CC(C)[C@H]1CC[C@H]2[C@@H](CC[C@H]3[C@](C)(CN)CCC[C@]23C)C1`, 99.4% (inactive). To `O=c1ccn(C2CCCO2)c(=O)[nH]1` (stereo not given) belongs 118% (inactive); to `CC[C@H](C)C(=O)O[C@H]1C[C@@H](C)C=C2C=C[C@H](C)[C@H](CC[C@@H]3C[C@@H](O)CC(=O)O3)[C@H]21`, 82.4% (inactive); to `O=C(O)c1ccc(NC(=O)c2ccc(Nc3ccnc(C(F)(F)F)c3)cc2)cc1`, 109% (inactive). To `CCC(C)CC(C)C(=O)c1c(O)ccn(O)c1=O` (stereo not given) belongs 35.6% (inactive). Turning to `CN(C)c1nc(N)nc(Cn2c(-c3nonc3N)nc3ccccc32)n1`, the growth is 91.8% (inactive). To `COc1ccc2c(c1)/C(=C\c1c[nH]c3ccc(F)cc13)C(=O)N2` belongs 106% (inactive). To `O=C(Nc1nc(-c2ccccc2)cs1)c1cc(O)c(O)c(O)c1` belongs 46% (inactive); to `C[N+]1(CCc2ccccc2)CCC(CCC2CC[N+](C)(CCc3ccccc3)CC2)CC1` (stereo not given), 106% (inactive).

For `COc1cc(/C=C2\CCC/C(=C\c3ccc(OCC4CO4)c(OC)c3)C2=O)ccc1OCC1CO1` (stereo not given), the growth was 30.3% (inactive).
